Mtb betalactam: beta-lactam sensitization of Mtb H37Rv; M. tuberculosis H37Rv growth with meropenem, percent inhibition; 330,000 compounds, 0.27% hits; inhibition, % at 25 µM; call rule not given here;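 note: growth measured after seven days incubation then overnight dye step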
Mtb FBA inh: Mtb fructose-bisphosphate aldolase inhibition | inhibition, % at 1 µM | 360,000 compounds, 2.3% hits | AID 588726 | purified M. tuberculosis FBA, fluorescence read-out
Target sequence (P9WQA3 whole entry, looked up): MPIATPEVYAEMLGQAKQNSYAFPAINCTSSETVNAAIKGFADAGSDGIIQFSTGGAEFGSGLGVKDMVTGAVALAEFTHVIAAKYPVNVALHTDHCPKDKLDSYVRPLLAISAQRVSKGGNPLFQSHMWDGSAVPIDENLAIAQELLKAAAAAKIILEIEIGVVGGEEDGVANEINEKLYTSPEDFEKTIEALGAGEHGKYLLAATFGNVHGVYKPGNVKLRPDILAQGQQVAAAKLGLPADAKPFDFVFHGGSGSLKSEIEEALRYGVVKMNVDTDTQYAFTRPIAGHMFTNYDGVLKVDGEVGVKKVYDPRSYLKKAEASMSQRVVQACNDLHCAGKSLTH
RecA intein inh: inhibitors of M. tuberculosis RecA intein splicing. P9WHJ3. cell-free RecA intein splicing, fluorescence. inhibition, % (concentration not given with the values). 290,000 compounds, 0.75% hits; in the data active = inhibition above about 30%
Rv3671c protease: Rv3671c (M. tuberculosis) protease inhibition; P9WHR9; inhibition, % at 5.96 µM; 320,000 compounds, 0.048% hits; AID 2606; in the data active = inhibition above about 38%;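 note: extracellular domain of Rv3671c used as enzyme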
UGM FP inh: inhibitors of M. tuberculosis UDP-galactopyranose mutase; P9WIQ1; purified UGM, fluorescence polarization probe displacement; inhibition, % at 10 µM; 320,000 compounds, 0.06% hits; AID 504406; in the data active = inhibition above about 10%, passing the limit was not always enough
GDH-TPI counter-1: inhibits GDH-TPI coupling enzymes, artifact for Mtb FBA screen; GDH-TPI coupled enzyme counterscreen, NADH absorbance; AID 588335; 360,000 compounds, 1.2% hits; inhibition, % at 4.8 µM; in the data active = inhibition above about 30%
Mtb FBA confirm: confirmation of M. tuberculosis fructose-bisphosphate aldolase inhibitors | 5,600 compounds, 78% hits | inhibition, % at 1 µM | purified M. tuberculosis FBA, fluorescence read-out | shares compounds with Mtb FBA inh | AID 651616
GDH-TPI counter-2: counter-screen for M. tuberculosis FBA inhibitors: GDH-TPI coupled enzyme inhibition. shares compounds with Mtb FBA inh. GDH-TPI coupled enzyme counterscreen, fluorescence. inhibition, % at 1 µM. 5,600 compounds, 81% hits. AID 652141; in the data active = inhibition above about 10%
Numbers stand for hits; i = inactive; nt = no result given; + = active, no number. An excerpt weighted towards active compounds, which were near 4% of everything screened. Cut-off read from the data, not from the text of the source, unless noted: active = inhibition above about 27%; inactive = the rest.

SMILES	Mtb betalactam	Mtb FBA inh	RecA intein inh	Rv3671c protease	UGM FP inh	GDH-TPI counter-1	Mtb FBA confirm	GDH-TPI counter-2
Cc1cc(=O)oc2c3c(cc(OCC(=O)N[C@@H](CC(C)C)C(=O)O)c12)OC(C)(C)CC3	i	39	i	i	i	i	39	35
c1ccc(CN2CCC3(CCCc4ccccc43)CC2)cc1	i	i	nt	i	i	i	nt	nt
COc1ccc(CCNc2oc(Cc3cccc4ccccc34)nc2C#N)cc1OC	i	i	i	i	i	i	nt	nt
CCCCC(=O)Nc1cc(N(C)C)nc2ccccc12	i	35	i	i	i	i	+	+
Cc1cc(=O)oc2c3c(ccc12)OC/C3=N/N	i	94.4	i	i	i	i	+	+
Cc1nn(-c2ccccc2)c2sc(C(=O)O)cc12	i	i	i	i	i	i	nt	nt
CC(=O)Nc1cc(-c2ccccc2Cl)cn2c(-c3ccc(S(C)(=O)=O)cc3)cnc12	nt	41.5	nt	nt	nt	i	+	182.6
CN1CCN(C(=O)c2cccc(-c3cnc4cnc(-c5ccccc5Oc5ccccc5)cn34)c2)CC1	nt	36.5	nt	nt	nt	i	113.1	101.7
Cc1ccc(CN2CCNC(=O)C2CC(=O)N(C)C2CCOCC2)cc1 (configuration not stated)	i	i	i	i	i	i	nt	nt
COc1c(OC(C)=O)ccc(/C=C/c2ccc3cccc(OC)c3n2)c1[N+](=O)[O-]	i	i	i	i	i	i	nt	nt
O=c1[nH]c(NCCO)c(N=Cc2ccccc2)c(=O)[nH]1	i	85.3	i	i	i	i	108.2	94.1
CN(C)c1ncc(S(=O)(=O)c2ccc(Cl)cc2)c(-c2ccccc2)n1	i	i	i	i	i	i	nt	nt
Cc1ccc2c(c1)Oc1ccc([N+](=O)[O-])cc1C(=O)N2	i	i	i	i	i	i	nt	nt
Cc1c(C)c2ccc(OCC(=O)N3C[C@H]4C[C@@H](C3)c3cccc(=O)n3C4)c(C)c2oc1=O	i	34	nt	i	i	i	68	40
O=C1c2ccccc2NC(c2cccnc2)N1c1ccccc1F (configuration not stated)	i	70.7	i	i	i	i	i	i
CCCCC(CC)Cn1c2nc3ccccc3nc2c2c(=N)oc(C)nc21 (configuration not stated)	nt	nt	i	nt	nt	nt	nt	nt
Cc1c(C)c2c(OCC(=O)Nc3cccnc3)cc3c(c2oc1=O)CCC(C)(C)O3	i	i	i	i	i	i	nt	nt
NC(=O)c1cccc2cc3ccccc3cc12	i	37	i	i	i	i	i	i
CCCNC(=O)c1oc2ccc3c(c2c1C)C(O)CC(C)(C)O3 (configuration not stated)	i	49	i	nt	i	i	i	i
Fc1ccc2cc(-c3ccccc3)ncc2c1	i	49	nt	i	i	i	88	71
Cc1cc2nc(N)sc2cc1[N+](=O)[O-]	i	i	i	i	i	i	nt	nt
Cc1ccc(S(=O)(=O)c2cc3c(=O)n4ccccc4nc3n(C)c2=N)cc1	i	40	i	i	i	i	52	42
O=C(NCCc1ccccc1)C1CC(=O)N(c2ccc3c(c2)OCCO3)C1 (configuration not stated)	i	28	i	i	i	i	38	21
O=C(N/N=C/c1cc(Br)c(Br)o1)c1ccc2c(c1)OCCO2	i	i	i	i	i	i	nt	nt
CCOC(=O)c1c(NC(=S)NCCc2ccccc2)sc2c1CC(C(C)C)OC2 (configuration not stated)	i	i	i	i	i	i	nt	nt
SMILES	Mtb betalactam	Mtb FBA inh	RecA intein inh	Rv3671c protease	UGM FP inh	GDH-TPI counter-1	Mtb FBA confirm	GDH-TPI counter-2
N#CCC(CNc1ncc(C(F)(F)F)cc1Cl)OC(=O)c1cccc(C(F)(F)F)c1 (configuration not stated)	i	i	i	i	i	i	nt	nt
Nc1c(C(=O)NCCc2ccccc2)sc2nc(N3CCOCC3)c3c(c12)CCCC3	i	82	i	i	i	i	i	14
CCC(=O)N/C(N)=N/c1nc(C)c2cc(OC)ccc2n1	i	40	i	i	i	i	+	+
CCOc1cc(C(=O)NCc2ccc(F)cc2)ccc1OCC(=O)N1CCCCC1	i	i	nt	i	i	i	nt	nt
CCOc1ccc(NCC(=O)N/N=C/C=C/c2ccccc2)cc1	i	i	i	i	i	i	nt	nt
c1ccc(-n2c(-c3cccs3)nc3nc4ccccc4nc32)cc1	i	95.7	i	i	i	i	+	+
COc1cccc(OCC(=O)NNC(=O)c2ccc3ccccc3c2O)c1	nt	28.5	i	nt	nt	i	+	+
O=C(CNC(=O)c1ccccc1)OCc1nc2ccccc2s1	i	i	i	i	i	i	nt	nt
CCCC1NC(C(=O)O)Cc2c1[nH]c1ccccc21 (configuration not stated)	i	29	i	nt	i	i	36	35
Cc1ccc(NCc2ccccc2O)cc1	i	i	i	i	i	i	nt	nt
CCc1cc(=O)oc2cc(C)cc(OCC(=O)NCC(O)c3ccccc3)c12 (configuration not stated)	i	56	i	i	i	i	198	168
CCOc1cccc(CN2CCC(CCC(=O)NC3CC3)CC2)c1O	i	i	i	i	i	i	nt	nt
COc1ccc(/C=N/N2CCN(c3ccccc3OC)CC2)cc1OC	i	i	i	i	i	i	nt	nt
CCOC(=O)c1sc2nc(N3CCOCC3)c3c(c2c1N)CC(C)(C)N(C)C3	i	59	i	i	i	i	i	i
c1ccc(C2CC(c3cccs3)=NN2c2ccccc2)cc1 (configuration not stated)	i	87.0	i	i	i	i	170.6	119.0
Cc1ccc(-c2nc3ncccn3c2NC(=O)C2CC2)cc1	i	62.6	i	i	i	i	35.6	10.4
Cc1ccc(C2=CC(c3ccc(C)cc3)n3ncnc3N2)cc1 (configuration not stated)	i	34.9	i	i	i	i	118.8	95.3
Cc1ccc(S(=O)(=O)N2C[C@H]3C(=O)C[C@@H](c4cccc(Cl)c4)N(S(=O)(=O)c4ccc(C)cc4)[C@H]3C[C@H]2c2cccc(Cl)c2)cc1	nt	i	nt	nt	nt	i	nt	nt
CCN(CC(=O)Nc1c(F)cccc1F)C(=O)Cn1[nH]c(=O)c2ccccc2c1=O	i	i	nt	i	i	i	nt	nt
CC(c1cccs1)N(Cc1ccco1)C(=S)Nc1ccc(F)c(Cl)c1 (configuration not stated)	i	37.9	i	i	i	i	+	143.9
Cn1cc2ccc(N)cc2n1	nt	29	nt	nt	nt	i	68	56
O=C1COc2ccc(C(=O)COC(=O)CNC(=O)C3CCCCC3)cc2N1	i	i	i	i	i	i	nt	nt
COc1ccc(-c2cnc3c(NC(C)=O)cc(-c4ccccc4OC)cn23)cc1OC	nt	i	nt	nt	nt	i	nt	nt
CCN(CC(=O)Nc1ccc(OC)cc1)C(=O)c1ccc(NS(=O)(=O)c2ccc(C(C)=O)cc2)cc1	i	i	i	i	i	i	nt	nt
COc1ccc(-c2cc(C(F)F)n3ncc(C(=O)N4CCSCC4)c3n2)cc1	i	i	i	i	i	i	nt	nt
Cc1cc2c([nH]c3ccccc32)c(C)n1	i	96	i	i	i	i	i	i

Assay outcomes (PubChem)
